The source made the active and inactive calls. The call rests on the fitted dose curve; in most records, active means well fitted curve in the direction sought with a large enough effect in the signal ratio in the repeat runs (not every such curve was filed as active); inconclusive means weak or mixed curves, or effect the other way; inactive means no such curve, though single readings can be large or run the other way; the % refers to the signal ratio.
Molecular target: Estrogen receptor (Homo sapiens) (UniProt P03372)
Sequence (P03372 whole entry, looked up): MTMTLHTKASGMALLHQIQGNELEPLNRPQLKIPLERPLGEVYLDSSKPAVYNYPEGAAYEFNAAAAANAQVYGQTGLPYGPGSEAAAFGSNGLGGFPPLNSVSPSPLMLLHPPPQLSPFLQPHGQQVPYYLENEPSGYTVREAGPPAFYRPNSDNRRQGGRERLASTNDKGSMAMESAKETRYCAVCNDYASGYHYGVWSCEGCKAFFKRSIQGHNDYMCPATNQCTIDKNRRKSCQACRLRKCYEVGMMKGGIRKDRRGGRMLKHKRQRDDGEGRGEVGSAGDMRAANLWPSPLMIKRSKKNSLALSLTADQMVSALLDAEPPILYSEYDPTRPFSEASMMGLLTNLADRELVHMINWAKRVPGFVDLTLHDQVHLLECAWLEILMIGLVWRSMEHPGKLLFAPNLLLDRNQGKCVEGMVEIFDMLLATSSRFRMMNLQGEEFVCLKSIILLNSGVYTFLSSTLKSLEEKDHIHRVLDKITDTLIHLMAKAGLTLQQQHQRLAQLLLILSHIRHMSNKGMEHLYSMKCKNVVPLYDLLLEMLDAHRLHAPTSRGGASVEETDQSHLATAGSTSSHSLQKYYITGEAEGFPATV
Experiment: qHTS assay to identify small molecule antagonists of the estrogen receptor alpha (ER-alpha) signaling pathway (AID 743069)
Details: HEK293 ER-alpha-UAS-bla, beta-lactamase ratio, antagonist mode; series mostly up to 69.4 µM; activity, negative = inhibition: at the top concentration
Excerpt: National Center for Advancing Translational Sciences [NCATS]
NIH Chemical Genomics Center [NCGC]
U.S. Environmental Protection Agency [EPA]
National Institutes of Environmental Health Sciences [NIEHS]
National Toxicology Program [NTP]
U.S. Food and Drug Administration [FDA]
Estrogen receptor (ER), a nuclear hormone receptor, plays an important role in development, metabolic homeostasis and reproduction. Two subtypes of ER, ER-alpha and ER-beta have similar expression patterns with some uniqueness in both types. Endocrine disrupting chemicals (EDCs) and their interactions with steroid hormone receptors like ER causes disruption of normal endocrine function. To identify the compounds that inhibit ER signaling, an ER-alpha-UAS-bla GripTiteTM cell line (Invitrogen, Carlsbad, CA, USA) containing a beta-lactamase reporter gene under the control of an Upstream Activator Sequence (UAS) stably integrated into HEK293 cells was used to screen the Tox21 10K compound library.
Tox21 Assay Protocol Summary:
ER-alpha-bla cells were cultured in assay medium containing 2% charcoal stripped FBS overnight in the culture flasks before the assay was performed. The cells were dispensed at 5,000 cells/5 uL of assay medium per well into black wall/clear-bottom 1536-well plates using a Multidrop Combi (ThermoFisher Scientific, Waltham, MA) dispenser. After the assay plates were incubated at a 37C and 5% CO2 for 4 hr, 23 nL of compounds dissolved in DMSO, positive controls or DMSO only was transferred to the assay plate by a Pintool station (Kalypsys, San Diego, CA), followed by addition of 1 uL of 17beta-estradiol in assay medium using a Flying Reagent Dispenser (Aurora Discovery, San Diego, CA). The plates were incubated at 37C and 5% CO2 for 18 hr. Then 1 uL of LiveBLAzerTM B/G FRET substrate was added using a Flying Reagent Dispenser, the plates were incubated at room temperature for 2 hours, and fluorescence intensity was measured by an Envision plate reader (PerkinElmer, Shelton, CT).
On the % scale 0 is the no-effect control and ±100 the full control effect; potency means the concentration at half of the fitted maximal effect.

Compound | activity, negative = inhibition | Potency
CC#N | -5.4% [at 79.1 µM] (inactive) | 
CC1=CC(O)CC(C)(C)C1 (stereo not given) | 22.8% (inactive) | 
COC(OC)(C(=O)c1ccccc1)c1ccccc1 | -12.7% (inactive) | 
COc1ccc(CCC(=O)c2c(O)cc(O[C@@H]3O[C@H](CO)[C@@H](O)[C@H](O)[C@H]3O[C@@H]3O[C@@H](C)[C@H](O)[C@@H](O)[C@H]3O)cc2O)cc1O | 8.02% (inactive) | 
CC(=O)Nc1ccccc1C | -6.34% [at 79.1 µM] (inactive) | 
O=C(O)Cc1ccc(-c2ccccc2)cc1 | 6.58% [at 32.6 µM] (inactive) | 
Cc1nc2ccccc2s1 | -7.15% [at 79.1 µM] (inactive) | 
CN1CCCN=C1/C=C/c1cccs1 | 19.1% (inactive) | 
CCOC(=O)c1ccccc1C | 1.69% (inactive) | 
ON(Cc1ccccc1)Cc1ccccc1 | 17.7% (inactive) | 
CCCOC(=O)c1ccc(C(=O)OCCC)nc1 | 20.7% (inactive) | 
COC(=O)CC(=O)C(C)(C)C | 11.4% (inactive) | 
NC(=O)N(O)[C@@H]1COc2cc(OCc3ccccc3)ccc21 | -44.1% (inactive) | 
CC(C)(CCl)c1ccccc1 | 3.91% (inactive) | 
CCCCCC=CCC=CCCCCCCCC(=O)OCC | 4.42% (inactive) | 
O=C(NCCCN1CCOCC1)c1ccc(Cl)cc1 | 5.51% (inactive) | 
CO/N=C1\CN(c2nc3c(cc2F)c(=O)c(C(=O)O)cn3C2CC2)CC1CN (stereo not given) | 21.1% (inactive) | 
C=CCOC(=O)/C=C\C(=O)OCC=C | 35.2% [at 79.1 µM] (inactive) | 
O=C(O)c1cccc(O)c1 | 6.06% [at 79.1 µM] (inactive) | 
O=C(CCCN1CCC(O)(c2ccc(Br)cc2)CC1)c1ccc(F)cc1 | -6.93% [at 32.6 µM] (inactive) | 

Compound | activity, negative = inhibition | Potency
Cc1occc1C(=O)Nc1ccc(C(=O)N2CCC(F)(F)/C(=C\C(=O)N3CCC(N4CCCCC4)CC3)c3ccccc32)cc1 | -15.2% [at 32.6 µM] (inactive) | 
CN(C)CCOC1=Cc2ccccc2Sc2ccc(Cl)cc21 | -19.8% (inactive) | 
CC(COc1ccc(C(C)(C)C)cc1)OS(=O)OCCCl (stereo not given) | -3% [at 79.1 µM] (inactive) | 
CC(C)C(=O)O | -5.87% (inactive) | 
OCCSc1ccccc1 | 15.1% (inactive) | 
CCCCC(CC)COC(=O)COc1ccc(Cl)cc1C (stereo not given) | -16.3% (inactive) | 
CCOC(=O)CC(=O)C(=O)OCC | 4.74% (inactive) | 
C[C@]12CCC(=O)C=C1C=C[C@@H]1[C@@H]2CC[C@@]2(C)[C@H]1CC[C@@]21CCC(=O)O1 | 13.9% (inactive) | 
Cc1nccn1-c1ccc(Sc2cccc(C3(C(N)=O)CCOCC3)c2)cc1 |  | 275 nM [inconclusive] (active)
CC(=O)OCC(=O)[C@H]1CC[C@H]2[C@@H]3CCC4=CC(=O)CC[C@]4(C)[C@H]3CC[C@]12C | -11.3% (inactive) | 
CN1CCN(c2c(F)cc3c(=O)c(C(=O)O)cn4c3c2OCN4C)CC1 | 8.17% (inactive) | 
COC(=O)[C@@H]1CC2=CC(=O)CC[C@]2(C)[C@@]23O[C@@H]2C[C@@]2(C)[C@@H](CC[C@@]24CCC(=O)O4)[C@H]13 | -1.06% (inactive) | 
O=[N+]([O-])c1cccc(S(=O)(=O)NCCNS(=O)(=O)c2cccc([N+](=O)[O-])c2)c1 | -4.72% (inactive) | 
CCCCOC(=O)CCS | 28.3% (inactive) | 
O=S(=O)(c1ccccc1)c1ccc(Cl)cc1 | -24.6% (inactive) | 
O=Cc1c(Cl)cccc1Cl | 12.2% [at 79.1 µM] (inactive) | 
CCC(=O)OC/C=C/c1ccccc1 | 13.4% (inactive) | 
CCCOc1ccc(S(=O)(=O)N2CCN(CC)CC2)cc1-c1nc2c(CC)n(Cc3ccccn3)nc2c(=O)[nH]1 | -16.7% (inactive) | 
CCOC(=N)CC(=O)OCC | -9.45% (inactive) | 
CCCCCCCCCCOS(=O)(=O)O | -11.1% (inactive) | 
